# Source: PubChem (National Center for Advancing Translational Sciences (NCATS))
# Hits are enriched below; roughly 14% of the tested compounds scored in any of these assays.
# HCV inh: qHTS Assay for Inhibitors of Hepatitis C Virus (HCV) | Potency, µM (series often up to 41.8 µM), actives largely listed as inhibitors | Huh7.5.1 HCVcc-Cre infection, luciferase reporter, 44 h | 340,000 compounds, 3.4% hits
#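 After 44 h co-culture of compound, cells and HCVcc-Cre (~0.5 moi), substrate is added for 15 min at room temperature and luciferase measured over 15 sec. Cells were seeded at 1,000/well and pre-cultured 4 h.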
# Lassa entry inh: qHTS for Inhibitors of binding or entry into cells for Lassa Virus | 300,000 compounds, 1.2% hits | Lassa virus pseudotype entry inhibition, cell reporter | Potency, µM (titrated, usually from 37.9 µM), most hits filed as inhibitors | AID 540256, 2011; calls by dose curve; tested in HEK293 cells; also: nearly all actives have a fitted effect of over 50% in size
# Pf growth 48h: Primary qHTS for delayed death inhibitors of the malarial parasite plastid, 48 hour incubation. P. falciparum luciferase growth in erythrocytes, 48 h. Potency, µM (doses to about 28.7 µM), usual class: inhibitors. 310,000 compounds, 5.9% hits
#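 Firefly luciferase activity from engineered P. falciparum reports growth; inhibitors lower the luminescent signal. Cultures contained 2% hematocrit erythrocytes at 0.1% final parasitemia.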
# Marburg entry inh: qHTS for inhibitors of binding or entry into cells for Marburg Virus; Marburg virus pseudotyped entry inhibition, cell reporter; Potency, µM (series often up to 37.8 µM), actives largely listed as inhibitors; 300,000 compounds, 1.8% hits; calls by dose curve; tested in HEK293 cells
# Pf growth 96h: Primary qHTS for delayed death inhibitors of the malarial parasite plastid, 96 hour incubation | P. falciparum luciferase reporter growth, 96 h | Potency, µM (titrated, usually from 28.7 µM), usual class: inhibitors | 320,000 compounds, 6.9% hits | AID 504834, 2011
#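 Two parasite generations (96 h, 37 C, 5% CO2) of compound exposure in infected erythrocytes (0.05% parasitemia, 2% hematocrit). Luciferase-reporter P. falciparum; decreased luminescence indicates inhibited growth, aimed at apicoplast-acting delayed death.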
# HCMV inh: qHTS Assay for inhibitors of the human cytomegalovirus (HCMV) | 410,000 compounds, 4.5% hits | activity change, negative = inhibition, % at 57.5 µM | HFF cells, HCMV-luciferase reporter, 72 h; active compounds read low; in the data active = activity change below about -60%; inconclusive = no clear call, values can overlap the other calls; inactive = above about -39%
#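 After 16 h attachment at 37C, HFF cells received test compound and HCMV-luciferase (1 PFU/cell); reporter luminescence read 72 h later, data normalized against buffer-only and known inhibitor Salinomycin.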
# Hits are given with their value; 0 = inactive; ? = inconclusive; - = no result shown; ! = not confirmed by another sample; [ ] = another dose, or the depositor's remark. Unless noted, calls follow the shape of the dose curve; as a rule, active = well fitted inhibition curve with a large enough effect; inconclusive = small, poorly fitted or top-dose-only effect, or another doubt; inactive = no such curve, though single readings can be large or run the other way.
SMILES,HCV inh,Lassa entry inh,Pf growth 48h,Marburg entry inh,Pf growth 96h,HCMV inh
COc1cccc(CNC(=O)C(CC(C)C)NS(=O)(=O)c2ccc3c(c2)oc(=O)n3C)c1 (stereo not drawn),-,0,-,0,-,0
Cc1ccc(N(C(=O)CNC(=O)c2ccco2)C(C(=O)NC2CCCC2)c2ccncc2)cc1C (stereo not drawn),0,-,0,0,?,-66.7
COCCCNC(=O)C(=O)NCC(c1ccc2c(c1)OCO2)N1CCOCC1 (stereo not drawn),-,0,-,-,-,-113
COC(=O)CN1C(=O)C(C)(C)Oc2ccc(C(=O)NC3CCCC3)cc21,0,0,0,0,0,0
O=C(OCC(=O)N1CCCc2ccccc21)c1ccc(Cl)nc1,0,0,0,0,0,0
CC(Cc1ccccn1)NC(=O)CCc1nnc(C2CCCCC2)o1 (stereo not drawn),0,0,0,0,13.1µM,0
Cc1c(CCC(=O)NCCCn2ccnc2)c(=O)oc2cc3oc4c(c3cc12)CCCC4,?,-,10.4µM,-,?,?
N#C/C(=C\c1ccc([N+](=O)[O-])cc1)c1ccccn1,0,0,0,0,0,-74.6
CC1=C(C(=O)Nc2cccnc2)C(c2cccc(F)c2)n2nc(SCc3ccccc3F)nc2N1 (stereo not drawn),-,0,-,0,-,0
CC(C)(C)NC(=S)NC(=O)C12CC3CCC(CC(C3)C1)C2,0,0,10.4µM,0,0,0
O=C(Nc1ccc(Oc2ccccc2)cc1)c1ccc(Cn2c(=O)[nH]c3ccsc3c2=O)cc1,0[8.37 µM],0,0,0,13µM,0
CC(=O)Nc1nc(-c2ccccc2)nc(-c2ccccc2OC(C)=O)n1,2.82µM,?,?,0,?,0
CCC1CCCCN1CCCNC(=O)C1CCN(Cc2nc(-c3ccc(Cl)cc3)oc2C)CC1 (stereo not drawn),1.4µM,-,5.2µM,-,0,-
Cc1nc2ccn(Cc3ccccc3)c(=O)c2cc1C(=O)Nc1ccc(F)cc1Cl,-,0,-,-,-,0
Cc1cc2n(n1)C(c1c[nH]c3ccccc13)Nc1ccccc1-2 (stereo not drawn),4µM,0,0,?,0,-
CCOc1ccc(NC(=O)CN(C)S(=O)(=O)c2ccc3c(c2)c(=O)n(C)c(=O)n3C)cc1,-,0,-,0,-,0
COc1ccc(F)cc1S(=O)(=O)Nc1cc2c3c(c1)CCC(=O)N3CCC2,0,?,0,0,0,0
COc1ccc(CN2CCN(CCc3ccccc3)C(CCO)C2)c(O)c1 (stereo not drawn),0,0,10.4µM,0,0,0
c1ccc(Sc2nc(N3CCCCC3)nc(N3CCCCC3)n2)nc1,10µM,0,?,0,?,0
CCCCc1ccc(-c2ccc(C)cc2O)nc1,0,10µM,-,?,0,0
CCOCCCn1c(SCC(=O)NC(C)C)nc2ccccc2c1=O,0,0,0,0,0,-107
Cc1cccc(NC(=S)N2CCN(S(=O)(=O)c3ccc(F)cc3)CC2)c1,0,-,2.1µM,-,?,?
Cc1ccc(S(=O)(=O)N2CCN(Cc3nnc(-c4c(-c5ccccc5)noc4C)o3)CC2)cc1,?,0,?,0,?,0
Cc1ccc(-n2c(C)cc(C(=O)COC(=O)c3c(C)noc3C)c2C)cc1,0.316µM,?,0,?,0,0
Cc1onc(-c2ccccc2)c1C(=O)Nc1sc2c(c1C(N)=O)CCC2,0,0,0,?,0,?
SMILES,HCV inh,Lassa entry inh,Pf growth 48h,Marburg entry inh,Pf growth 96h,HCMV inh
O=c1c2c3c(sc2nc(NCCO)n1-c1ccccc1)CCCC3,0,0,0,0,0,0
COC(=O)c1cc(C)nc2c1c(=O)nc(SCc1ccccc1C)n2C1CC1,-,?,-,-,-,0
O=C(Nc1ccc(Cl)c(C(F)(F)F)c1)N1CCCC(O)C1 (stereo not drawn),0,0,0,0,0.66µM,0
Cc1ccc(S(=O)(=O)CCNC(=O)Cc2ccc(Cl)cc2)cc1,0,0,0,0,0,0
Cc1ccc(Cl)cc1N(CC(=O)Nc1cccc(N(C)S(C)(=O)=O)c1)S(C)(=O)=O,0,0,0,0,0,0
Cc1cccnc1C1=NOC(Cc2ccccc2)C(=O)N1CCOc1ccc(F)cc1 (stereo not drawn),-,-,-,-,-,0
Nc1c(NC(=O)CC[n+]2ccccc2)cccc1[N+](=O)[O-],0,0,0,0,0,0
Cc1ccc(-c2cc(C(=O)O)c3ccccc3n2)s1,0,-,0,-,0,0
Cc1nc2c(cnn2-c2ccccc2Cl)c(=O)n1-c1ccc(N2CCC(C)CC2)cc1,13µM,?,-,?,0,-63
C=NC(C(=O)NC1C(=O)N2C1SC(C)(C)C2C(=O)O)c1ccccc1 (stereo not drawn),-,-,0,-,0,-
CC(Sc1nnc(C2CC2)n1C1CC1)C(=O)N(C)C1(C#N)CCCCC1 (stereo not drawn),0,-,?,-,?,?
CCOC(=O)C1CCCN(c2c(NCCCN(CC)c3ccccc3)c(=O)c2=O)C1 (stereo not drawn),0,0,?,0,0,0
CC(=O)N1CCN(c2ccccc2NC(=O)COc2ccc(Cl)cc2Cl)CC1,?,0,10.4µM,?,-,0
COc1ccc(C(=O)/C=C/c2cn(CC(O)CN3CCOCC3)c3ccccc23)cc1 (stereo not drawn),?,0,?,?,5.22µM,-
O=C(O)c1ccccc1Nc1ccc([N+](=O)[O-])cc1,0,1.1µM,0,0.5µM,?,?
C=CC[n+]1c(-c2ccc(Cl)cc2Cl)csc1Nc1c(C)n(C)n(-c2ccccc2)c1=O,12.6µM,?,?,?,?,-87.5
COc1ccccc1OCCn1cc(/C=C(\C#N)C(=O)NCc2cccs2)c2ccccc21,0,0,?,0,0,0
CCN(CC)CCCNc1nc2ccccc2c2nc(-c3ccncc3)nn12,?,?,6.6µM,7.9µM,4.1µM,?
Cc1c(Cl)ccc2sc(N3CCN(C(=O)CCS(=O)(=O)c4ccc(F)cc4)CC3)nc12,-,?,-,-,-,-70
CCN(CC)c1ccc(NC(=O)C2CCCN(S(=O)(=O)c3cccnc3)C2)c(C)c1 (stereo not drawn),?,-,-,-,9.28µM,0
COc1ccc(C2SCC(=O)N2c2ccc(OC)cc2)cc1 (stereo not drawn),0,-,0,-,0,0
Cc1ccc(S(=O)(=O)Nc2c(C)n(C)n(-c3ccccc3)c2=O)cc1,0,?,0,0,0,-98!
O=C1[C@H]2[C@H]3[C@H](O)[C@H](O)C/C(=N\OCc4ccccc4)[C@@H]3CC[C@H]2C(=O)N1Cc1ccc2c(c1)OCO2,-,-,-,0,-,-
COc1ccc(C(=O)NC(=S)N2CCN(c3ccc([N+](=O)[O-])cc3)CC2)cc1,0,0,0,0,0,0
COC(=O)Cc1c(OC)ccn(CCc2c[nH]c3ccccc23)c1=O,0,?,0,0,0,0
Cc1cc(C)nc(-n2nc(C)c3c(C(=O)O)cc(-c4cccc(Br)c4)nc32)n1,0,-,?,-,0,0
O=C(CCS(=O)(=O)c1cc(Br)cc2c1N(C(=O)C1CC1)CC2)NCc1ccco1,?,0,8.28µM,0,0,0
CCn1ncc(CN2CCCC(C(=O)Nc3cccc(-c4cc5ccccc5[nH]4)c3)C2)c1C (stereo not drawn),?,13µM,4.1µM,?,0,?
O=C(Nc1cccc(C(F)(F)F)c1)c1csc(-c2ccncc2)n1,0,?,?,?,?,?
Cc1ccc(N2CSC3=C(C#N)C(c4cccs4)CC(=O)N3C2)cc1 (stereo not drawn),0,-,-,-,15µM,0
